Laboratory results from PubChem BioAssay AID651840 (Vanderbilt Specialized Chemistry Center, 2012).
Potency and affinity values are given separately. Activity calls are given as the source filed them.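 The calls were made as follows: active = mean concentration giving half inhibition of the glutamate calcium response below 30 µM; inactive = the rest.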

Molecular target: Metabotropic glutamate receptor 3 (Rattus norvegicus) (UniProt P31422)
Test: mGlu3 NAM potency via calcium readout, dose response, mGlu3 NAM project, TREx293 cells, Galpha15, calcium flux (AID 651840)
Settings: TREx293 mGlu3/Galpha15, calcium fluorescence, glutamate EC80

Metabotropic glutamate receptor 3 (Rattus norvegicus), sequence (P31422 whole entry, looked up): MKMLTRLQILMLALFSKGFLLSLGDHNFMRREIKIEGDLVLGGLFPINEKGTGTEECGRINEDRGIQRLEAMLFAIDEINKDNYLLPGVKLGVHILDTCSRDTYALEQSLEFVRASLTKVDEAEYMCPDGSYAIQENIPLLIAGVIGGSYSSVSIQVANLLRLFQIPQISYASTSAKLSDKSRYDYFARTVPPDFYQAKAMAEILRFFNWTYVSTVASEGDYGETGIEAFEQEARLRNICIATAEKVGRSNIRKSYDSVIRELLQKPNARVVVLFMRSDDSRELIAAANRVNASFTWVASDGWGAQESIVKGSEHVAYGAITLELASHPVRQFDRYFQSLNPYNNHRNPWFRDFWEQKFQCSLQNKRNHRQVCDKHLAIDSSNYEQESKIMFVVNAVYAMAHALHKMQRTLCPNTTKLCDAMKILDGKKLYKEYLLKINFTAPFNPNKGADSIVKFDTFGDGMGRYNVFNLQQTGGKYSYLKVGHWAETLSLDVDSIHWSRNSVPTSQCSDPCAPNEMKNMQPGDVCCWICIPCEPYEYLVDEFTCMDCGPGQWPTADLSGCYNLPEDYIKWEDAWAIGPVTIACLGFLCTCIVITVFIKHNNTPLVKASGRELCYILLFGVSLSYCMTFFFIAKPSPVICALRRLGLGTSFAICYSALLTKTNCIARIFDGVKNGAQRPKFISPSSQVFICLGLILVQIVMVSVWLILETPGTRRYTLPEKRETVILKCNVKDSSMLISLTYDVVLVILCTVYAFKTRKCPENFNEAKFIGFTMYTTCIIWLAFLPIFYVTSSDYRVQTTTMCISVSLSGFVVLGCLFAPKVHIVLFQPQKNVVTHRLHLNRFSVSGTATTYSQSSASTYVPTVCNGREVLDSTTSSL

SMILES	outcome
COc1ccc(C#Cc2ccc(C(=O)N3CCCC(O)(c4ccccc4OC)C3)cc2)cc1 (configuration not stated)	inactive
COc1ccc(C#Cc2ccc(C(=O)N3CCCC(O)(c4ccc(Cl)cc4)C3)cc2)cc1 (configuration not stated)	inactive
COc1ccc(C#Cc2ccc(C(=O)N3CCCC(O)(c4ccc(F)cc4)C3)cc2)cc1 (configuration not stated)	inactive
COc1ccc(C#Cc2ccc(C(=O)N3CCCC(O)(c4ccccc4)C3)cc2)cc1 (configuration not stated)	inactive
COc1cccc(COc2ccc(C(=O)N3CC(O)C3)cc2)c1	inactive
COc1ccc(C#Cc2ccc(C(=O)N[C@@H]3CCCNC3)cc2)cc1	inactive
O=C(c1ccc2cc(-c3cccc(-c4ccccc4)c3)ccc2c1)N1CCCC(CO)C1 (configuration not stated)	inactive
COc1ccc(C#Cc2ccc(C(=O)N3CCCC(O)(c4cccc(F)c4)C3)cc2)cc1 (configuration not stated)	inactive
COc1ccc(C#Cc2ccc(C(=O)N3CCCC(O)(c4ccc5ccccc5c4)C3)cc2)cc1 (configuration not stated)	inactive
COc1ccc(C#Cc2ccc(C(=O)N3CCCC(O)(CCC4OCCCO4)C3)cc2)cc1 (configuration not stated)	inactive
COc1ccc(C#Cc2ccc(C(=O)N3CCCC(O)(c4cccc(OC)c4)C3)cc2)cc1 (configuration not stated)	inactive
COc1ccc(C#Cc2ccc(C(=O)N3CCCC(O)(c4ccncc4)C3)cc2)cc1 (configuration not stated)	inactive
